# Bioassay records (PubChem BioAssay)
# PAX8 reporter: lowers PAX8-driven luciferase in RMG-I cells; actives 1.2% (n = 360,000); RMG-I TPO-luciferase reporter, SteadyGlo, 24 h; inhibition, % at 12.6 µM;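 active = mean replicate inhibition at least 60% with every replicate also reaching 60%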;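 also: luciferase light reporting Pax8 driven TPO promoter activity; plate controls were median of neutral control wells for no effect and mitoxantrone controls for full effect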
# PGC1a acetyl inh: PGC1a acetylation modulation, inhibitor mode. U2OS PGC1a acetylation, AlphaScreen anti-acetyl-lysine; with virally co-expressed GCN5 acetyltransferase. inhibition, % at 15.6 µM. actives 0.17% (n = 350,000);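 active = every replicate shows inhibition of at least 40%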;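 also: 0% = neutral control wells and 100% = positive control wells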
# GSIS activator: GLuc luminescence reporter in INS-1E cells, primary screen for activators of glucose-dependent secretion of insulin | activation, % at 16.6 µM | AID 743287 | INS-1E GLuc reporter insulin secretion, 2-3 h | actives 0.61% (n = 370,000);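 active = lowest replicate activation of at least 40%, so every replicate reaches that level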;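 also: 0% = median of neutral control wells and 100% = median of IBMX positive control wells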
# CFTR F508del cor: CFTR F508del correction in bronchial cells. activity (quench increase), % at 7.58 µM. actives 0.36% (n = 350,000). AID 720511. CFBE cells, YFP halide quenching; stimulated with forskolin plus potentiator P3; % fluorescence drop versus neutral controls;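 active = mean added fluorescence quench of at least 8% versus neutral control, with both replicates also reaching 8%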;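 also: cells transiently co-express mutant CFTR-F508del with the halide-sensitive YFP; corrector assay measuring rescue of mutant channel to the surface after 24 h compound exposure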
# EWS-Fli inh: inhibitors of EWS/Fli oncoprotein transcriptional activity; A673 NR0B1-luciferase reporter, viability-normalised; inhibition, % at 12.6 µM; actives 0.67% (n = 350,000);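 active = mean inhibition of at least 50% after viability correction, with every replicate also passing that limit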;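 also: firefly luciferase signal divided by Alamar Blue viability fluorescence both relative to DMSO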
# HIV Env fusion: blocks HIV Env-driven cell-cell fusion | AID 651610 | actives 1.1% (n = 360,000) | inhibition, % at 12.3 µM | HeLa-JRFL Env/CEM21 cell fusion, luciferase;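 active = mean replicate inhibition score of at least 50 and every replicate individually at or above 50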;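 also: 0% = plate neutral controls and 100% = maraviroc near 300 nM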
# Starred values were filed as active, the others as inactive; ? = inconclusive; nt = no result shown; ! = a repeat was not active; [ ] = another dose, or the depositor's remark. The list is not random: actives were taken first. Their share in the collection is about 2.7%.
SMILES,PAX8 reporter,PGC1a acetyl inh,GSIS activator,CFTR F508del cor,EWS-Fli inh,HIV Env fusion
COc1cc2c(cc1OC)C(=O)N1[C@H]3c4ccccc4OC[C@@H]3[C@H](c3ccccc3)[C@]1(C)C(=O)N2,8.7,nt,-24.5,0.2,13.8,66.4*
N#CC1=C(N)Oc2cc(N)ccc2C1c1ccsc1 (configuration not stated),-1.9,nt,10.4,nt,nt,-19.8
COc1ccc(C(=O)N2CCN(c3ccc([N+](=O)[O-])c(NCCc4ccc(OC)c(OC)c4)c3)CC2)cc1,55.2,3.5,-46.2,nt,nt,76.8*
C=C(CN(C)C)C(=O)c1ccc(OC2OC(COC(C)=O)C(OC(C)=O)C(OC(C)=O)C2OC(C)=O)cc1 (configuration not stated),83.2*,-2.7,nt,-4.2,40.2,45.6
CC(=O)NC(c1cccc([N+](=O)[O-])c1)c1ccc2cccnc2c1O (configuration not stated),59.2,nt,-22.2,-4.3,36.2,22.9
C[C@@H]1CN([C@@H](C)CO)C(=O)CCCn2nncc2CO[C@H]1CN(C)C(=O)Nc1ccc(-c2cccs2)cc1,84.4*,6.1,7.2,3.0,-1.1,5.8
Cc1ccc(C(=O)Nc2ccccn2)cc1S(=O)(=O)N1CCOCC1,-12.8,-2.8,6.2,4.0,-14.4,-3.3
Cc1ccc(S(=O)(=O)N2C[C@H]3[C@H]4C(=O)N(Cc5ccccc5)C(=O)[C@H]4CC(=O)[C@H]3[C@@H]2c2ccccc2Cl)cc1,-2.7,-12.3,-6.4,-0.2,-5.9,60.0*
CCCN1C[C@H](C)[C@@H](OC)CN(C)C(=O)c2ccc(NC(=O)C3CC3)cc2OC[C@H]1C,0.5,10.4,-5.5,2.0,-6.0,nt
Cc1ccc2c(c1)C(=O)N1[C@H]3c4cc(Cl)ccc4OC[C@@H]3[C@H](c3ccccc3)[C@]1(C)C(=O)N2,4.5,-2.8,-10.3,-4.5,51.9*,-0.9
Cc1c(Cc2ccccc2)sc(NC(=O)Cc2ccccc2)c1C(N)=O,nt,6.9,9.6,nt,nt,nt
CO[C@H](CN(C)C(=O)c1cc(Cl)cc(Cl)c1)[C@@H](C)CN(C(=O)Nc1ccc(F)cc1)[C@H](C)CO,nt,10.5,-10.2,3.8,7.5,nt
C[C@@H]1CN([C@H](C)CO)C(=O)c2cccc(NC(=O)c3cnccn3)c2O[C@H]1CN(C)S(C)(=O)=O,nt,10.4,11.3,-0.2,-2.0,nt
CC(C)NCC(=O)Nc1c2c(nc3ccccc13)CCC2,-6.4,-3.0,nt,2.5,3.9,-3.9
COC(=O)c1c(C)[nH]c(C(=O)/C=C/c2cccc(Cl)c2)c1C,nt,nt,-2.7,nt,nt,nt
C[C@@H]1CCCCO[C@@H](CN(C)CC2CCCCC2)[C@@H](C)CN([C@@H](C)CO)C(=O)c2cc(NS(=O)(=O)c3ccccc3)ccc2O1,14.7,-0.3,-16.3,-1.3,8.2,-58.4[16.7 µM]
C[C@H](CO)N1C[C@H](C)[C@H](CN(C)S(=O)(=O)c2ccccc2)Oc2ccc(NC(=O)Nc3cccc4ccccc34)cc2CC1=O,6.0,-6.2,4.4,1.9,0.2,85.2*[16.7 µM]
CCn1c(C)cs/c1=N\S(=O)(=O)c1ccccc1,-8.8,-0.6,8.7,-1.6,5.4,-7.9
C[C@@H]1CN([C@H](C)CO)C(=O)c2cc(NC(=O)Nc3ccc(C(F)(F)F)cc3)ccc2O[C@H]1CN(C)C(=O)Nc1ccc2c(c1)OCO2,nt,2.4,-4.3,1.7,-12.4,nt
COc1ccc(S(=O)(=O)Nc2ccc3c(c2)C(=O)N([C@H](C)CO)C[C@H](C)[C@@H](CN(C)C(=O)Nc2ccc(C(F)(F)F)cc2)OCCCC[C@@H](C)O3)cc1,5.3,-6.0,-0.9,0.0,-0.1,-13.1[16.7 µM]
COc1c(Cl)cc(Cl)cc1/C=C/C(=O)c1ccc(NC(=O)c2cccs2)cc1,81.3*,12.1,5.8,nt,nt,-32.9
COc1ccc2c(c1OC)OCC2C (configuration not stated),8.9,nt,nt,8.1*,-1.0,-53.5
Cc1cc(C)nc(NS(=O)(=O)c2ccc(NC(=O)Nc3ccccc3)cc2)n1,-6.1,96.8*,-17.6,-2.1,2.6,-1.5
C[C@@H]1CCCCO[C@H](CN(C)S(=O)(=O)c2ccc(Cl)cc2)[C@@H](C)CN([C@@H](C)CO)C(=O)c2cc(NS(=O)(=O)c3ccc(F)cc3)ccc2O1,75.1*,-6.5,-2.8,2.1,22.7,48.2[16.7 µM]
O=C(C[C@@H]1CC[C@@H]2[C@H](COC[C@H](O)CN2Cc2ccc(Oc3ccccc3)cc2)O1)N1CCCCC1,7.1,1.2,-24.0,1.6,14.0,nt
SMILES,PAX8 reporter,PGC1a acetyl inh,GSIS activator,CFTR F508del cor,EWS-Fli inh,HIV Env fusion
CCOC(=O)C1=C(CC)Nc2ccccc2N=C1NC(=O)CCNC(C)=O,-5.9,-1.6,11.3,0.2,3.9,24.2
O=S(=O)(c1ccc(Cl)cc1)c1snnc1-c1ccccc1,nt,41.8*,nt,nt,nt,nt
CCOC(=O)c1ccc(NC(=O)c2nc[nH]c2C(=O)NCCNC(=O)c2[nH]cnc2C(=O)Nc2ccc(C(=O)OCC)cc2)cc1,-12.8,-1.0,14.4,3.1,59.7*,81.9*
Cc1c2ccncc2cc2c1[nH]c1ccccc12,-28.3,5.1,0.2,11.6*,4.2,27.0
O=c1cc(-c2ccccc2)nc2cc(-c3ccc(F)cc3)[nH]n12,-19.9,-6.2,nt,-0.9,2.0,-0.7
COc1cccc(Nc2nc(-c3sc(NC(=O)c4ccco4)nc3C)cs2)c1,8.4,nt,-6.0,-2.4,9.1,66.2*
CC(=O)N(C)C[C@H]1[C@H](c2ccc(C3=CCCC3)cc2)[C@H](CO)N1CC1CC1,-1.9,-20.2,-19.1,0.9,-7.5,nt
CC(Nc1nc(-c2ccc(F)cc2)cs1)c1nc2cc(Cl)c(N3CCCCC3)cc2n1CCCO (configuration not stated),34.7,-12.8,8.3,-3.4,1.6,78.0*
C[C@@H]1CN([C@H](C)CO)C(=O)c2cc(NS(=O)(=O)c3ccc(F)cc3)ccc2O[C@@H](C)CCCCO[C@@H]1CN(C)S(=O)(=O)c1ccc(Cl)cc1,?,7.8,2.1,3.3,3.7,-10.6[16.7 µM]
CC(=O)Nc1ccc2c(c1)C(=O)N(C)C[C@H](C)[C@H](CN(C)C(=O)NC(C)C)O2,nt,nt,7.9,nt,nt,nt
Cc1ccc(S(=O)(=O)N(C)C[C@@H]2OCCCC[C@H](C)Oc3ccc(NC(=O)Nc4ccc(F)cc4)cc3C(=O)N([C@H](C)CO)C[C@H]2C)cc1,63.6*,-25.8,-0.7,0.6,14.4,-3.3
C[C@@H]1CCCCO[C@@H](CN(C)Cc2ccc(C(F)(F)F)cc2)[C@H](C)CN([C@@H](C)CO)C(=O)c2cc(NC(=O)Nc3ccc(F)cc3)ccc2O1,85.9*,4.4,3.0,-0.9,9.7,42.3[16.7 µM]
CC(=O)c1ccc(N2CCN(S(=O)(=O)c3ccc(-c4cc(C)no4)s3)CC2)cc1,-7.1,8.5,-1.9,0.1,11.3,-14.4
CC(C)CC#Cc1ccc2c(c1)O[C@@H](CN(C)Cc1ccc3c(c1)OCO3)[C@H](C)CN([C@H](C)CO)S2(=O)=O,nt,53.4*,5.8,-4.9,?,16.8[16.7 µM]
COc1cccc(C(=O)N2CCN(C(=O)c3cccc4ccccc34)CC2)c1OC,nt,3.9,-9.2,nt,nt,nt
COc1ccccc1S(=O)(=O)N[C@H]1CC[C@H](CCn2cc(C3CC3)nn2)O[C@H]1CO,-0.5,4.4,-4.0,-0.5,1.8,15.1[16.7 µM]
